Experimental data from publication PMC5540273 (PLoS ONE, 2017).

Legend:
Settings in all cases: concentration: 1 μM, replicates: in singlicate; n = 1
IRAK4 = system: IRAK4
ITK = system: ITK
[1] = system: JAK1(JH1domain-catalytic)
[2] = system: JAK1(JH2domain-pseudokinase)
[3] = system: JAK2(JH1domain-catalytic)
[4] = system: JAK3(JH1domain-catalytic)
JNK1 = system: T1, JNK1
T1 construct: gene MAPK8

JNK2 = system: T2, JNK2
T2 construct: gene MAPK9

JNK3 = system: T3, JNK3
T3 construct: gene MAPK10

KIT-autoinhibited = system: KIT-autoinhibited
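Also: KINOMEscan kinase panel screen.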

Structure (SMILES)	%Inh (IRAK4) [%]	%Inh (ITK) [%]	%Inh [1] [%]	%Inh [2] [%]	%Inh [3] [%]	%Inh [4] [%]	%Inh (JNK1) [%]	%Inh (JNK2) [%]	%Inh (JNK3) [%]	%Inh (KIT-autoinhibited) [%]
Nc1ncnc2[nH]c(-c3ccccc3)nc12 [AH5015]	52	12	8	34	47	0	9	16	15	14
COc1cccc(NC(=O)NC2CCN(c3ccnc(Nc4ccc(F)cc4)n3)C2)c1 (stereo not drawn) [GSK1379721]	12	0	7	0	20	0	0	4	0	0
COC(=O)c1c(-c2ccccc2)c2cc(OC)ccc2c(=O)n1Cc1ccccc1	10	9	10	0	0	0	66	68	85	6
CC1=C(C(=O)Nc2cc3cn[nH]c3cc2F)C(c2ccc(C(F)(F)F)cc2)CC(=O)N1 (stereo not drawn) [GSK429286]	17	13	40	0	62	29	21	25	15	0
Cl.O=C(Nc1cccc(-c2nn3ncccc3c2-c2ccnc(Nc3cccnc3)n2)c1)c1c(F)cccc1F [GSK312879]	28	15	15	0	23	0	14	18	19	0
COC(=O)c1c(-c2ccccc2)c2cc(C(=O)O)ccc2c(=O)n1Cc1ccccc1	22	5	2	0	0	0	0	0	0	0
CCn1c(-c2cccnc2O)nc2cnccc21 [SB-736715]	0	26	0	0	0	0	0	10	1	18
COc1ccccc1CNC(=O)c1cc(C(=O)c2ccccc2C)c[nH]1 [GSK364507]	23	16	19	0	0	0	45	9	16	0
Clc1cc(Cl)cc(Nc2ccnc(Nc3cc(Cl)cc(Cl)c3)n2)c1 [GSK175726]	0	4	12	0	22	0	2	0	0	3
Cn1ccc2ncnc(Oc3ccc(NC(=O)Nc4ccccc4)cc3)c21	17	0	0	39	2	21	22	0	0	57
COc1ccc(C2=C(Nc3cccc(C(=O)O)c3)C(=O)NC2=O)cc1 [SB-390765]	0	0	0	18	12	0	41	32	33	14
Cc1cccc(-c2nc(Nc3ccncc3)c3ccccc3n2)n1 [GW855857]	0	24	0	74	0	0	0	6	21	0
Nc1nc(-c2nccs2)c(-c2ccnc3ccccc23)s1 [GW693542]	16	6	17	0	10	0	20	22	1	0
O=C(Nc1n[nH]c2cc(-c3cccc(F)c3F)ccc12)C1CC1 [SB-733894]	0	0	0	67	27	18	32	0	1	6
Cn1ccc2ncnc(Oc3cccc(C(=O)Nc4ccccc4)c3)c21	8	0	7	27	12	0	16	0	0	0
O=C(Nc1n[nH]c2nc(-c3nccs3)c(Br)cc12)C1CC1 [SB-742251]	43	13	1	21	36	0	41	16	16	0
O=C(O)COc1ncnc2cc(-c3ccc4[nH]ncc4c3)sc12	0	0	0	44	16	46	30	21	15	30
Cl.Oc1ccc(-c2nc(-c3ccccc3)[nH]c2-c2ccncc2)cc1 [SB-428218]	18	10	4	36	0	0	2	0	0	18
